Reference: PubChem BioAssay AID488969 (Vanderbilt High Throughput Screening Facility, 2010)
Whole data set: some 110,000 compounds, median “z-score” near -0.1, cut for the highest 2% near 2. Shown is part of a subset that was picked to be rich in the highest values. Activity calls are given as the source filed them.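 The calls were made as follows: active = z-score in the third read window above 3 or below -3; inactive = the rest.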

The compounds below were run against Metabotropic glutamate receptor 8 (Rattus norvegicus) (UniProt P70579) (assay: rat mGluR8 modulators via GIRK flux, primary screen, cell-based, thallium flux, HTS (AID 488969)). Details: HEK293 rat mGluR8, GIRK (G protein-gated inwardly rectifying potassium channel) thallium flux, FluoZin2; at 10 µM; stronger effect = higher value; submaximal glutamate (EC20) added with thallium.
Sequence of Metabotropic glutamate receptor 8 (Rattus norvegicus) (P70579 whole entry, looked up): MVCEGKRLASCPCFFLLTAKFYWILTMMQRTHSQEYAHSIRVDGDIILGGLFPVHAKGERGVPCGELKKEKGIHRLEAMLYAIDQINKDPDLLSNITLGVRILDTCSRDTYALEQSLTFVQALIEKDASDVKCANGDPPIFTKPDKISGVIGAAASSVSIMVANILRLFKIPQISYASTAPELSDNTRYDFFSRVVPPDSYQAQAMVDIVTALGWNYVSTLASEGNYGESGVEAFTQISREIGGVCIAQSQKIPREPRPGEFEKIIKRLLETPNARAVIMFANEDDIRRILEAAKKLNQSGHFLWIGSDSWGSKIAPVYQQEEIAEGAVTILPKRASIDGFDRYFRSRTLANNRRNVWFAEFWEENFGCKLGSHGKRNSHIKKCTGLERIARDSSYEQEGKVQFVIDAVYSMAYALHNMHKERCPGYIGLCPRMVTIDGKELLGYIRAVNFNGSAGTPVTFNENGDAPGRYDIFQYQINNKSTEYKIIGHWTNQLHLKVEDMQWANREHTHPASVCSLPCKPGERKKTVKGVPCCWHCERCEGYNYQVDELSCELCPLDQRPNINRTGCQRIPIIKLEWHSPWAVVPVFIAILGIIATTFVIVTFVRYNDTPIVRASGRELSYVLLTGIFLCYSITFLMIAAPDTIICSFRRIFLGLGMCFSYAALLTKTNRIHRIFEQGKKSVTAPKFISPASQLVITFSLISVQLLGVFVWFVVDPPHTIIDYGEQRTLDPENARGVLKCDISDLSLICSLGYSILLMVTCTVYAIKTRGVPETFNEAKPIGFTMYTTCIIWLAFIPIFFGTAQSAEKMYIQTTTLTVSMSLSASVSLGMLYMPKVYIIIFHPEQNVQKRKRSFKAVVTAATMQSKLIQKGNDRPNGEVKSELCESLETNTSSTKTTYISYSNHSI

SMILES	z-score
O=C(CCc1ccccc1)Nc1nnc(-c2ccc3c(c2)CCCC3)o1	-0.145
Cc1[nH]n(-c2ccc(Cl)cc2)c(=O)c1C=NC12CN3CN(CN(C3)C1)C2	-0.111
CCC(C)(C)C1CCC(=NNC(=O)c2ccoc2C)CC1 (stereo unspecified)	-0.259
CC(C)c1onc(C(=O)N2CCCCC2C)c1[N+](=O)[O-] (stereo unspecified)	-0.0403
COc1ccc(-n2c(=S)[nH]c3sc4c(c3c2=O)CCc2ccccc2-4)cc1	0.114
Cc1cc(=O)n2[nH]c(C)c(-c3ccccc3)c2n1	-0.675
CC1Cc2ccccc2N1C(=S)NC(=O)c1ccc(Cl)cc1Cl (stereo unspecified)	13.5 (active)
CCn1c(-c2cccc(Br)c2)n[nH]c1=S	2.35
Cn1c(=O)c(C(=S)NC(=O)C2CC2)c(N)n(Cc2ccccc2)c1=O	0.362
Cc1nc2c(-c3ccccc3)c(C)nn2c(C)c1CCC(=O)O	0.235
COc1ccc(OC)c(NC(=O)Cn2c(CCC(=O)O)ccc2-c2cccs2)c1	-0.116
Cc1ccc(NC(=O)CCC(=O)NNC(=O)COc2ccccc2)c(C)c1	-0.385
COn1c(=S)[nH]c2ccccc2c1=O	1.06
CC(C)n1cc(NC(=O)c2cc(-c3ccccc3)on2)cn1	16.8 (active)
O=C(Cc1ccc(Cl)cc1)NC(=S)Nc1ccccc1N1CCOCC1	0.883
Cc1ccc(-c2n[nH]c(=S)n2Cc2ccccc2)cc1	-0.277
O=C(Nc1ccc(Br)cc1)C1CCC(=O)N1Cc1ccccc1Cl (stereo unspecified)	4.3 (active)
CC12CCC(C(=O)N(Cc3ccccc3)Cc3ccccc3)(OC1=O)C2(C)C (stereo unspecified)	-0.0292
Cn1cc([N+](=O)[O-])c(C(=O)N/N=C/c2ccccc2)n1	-0.138
COc1ccc(CNC(=S)Nc2ccc(OC)cc2)cc1	0.711
CCOc1cc(-c2conc2N)cc(OCC)c1OCC	0.888
CCCN1C(=O)c2cccc3c(N4CCCCC4)ccc(c23)C1=O	-0.337
Cc1cccc2sc(NC(=O)C3CCN(S(=O)(=O)c4cc([N+](=O)[O-])ccc4Cl)CC3)nc12	0.0365
Cc1cc2c(C)cc(=O)oc2c2c1NCCC2	-0.295

SMILES	z-score
CCOC(=O)c1nnc2c(Br)c(-c3ccccc3)nn2c1C	-0.554
CN(C)Cc1nc2c(c(=O)[nH]1)C(C)(C)Cc1ccccc1-2	0.00689
CCOC(=O)Nc1nnc(-c2ccc(OC)cc2)s1	0.0823
COc1ccc(C(=O)C2CCN(S(=O)(=O)c3ccc4c(c3)OCCO4)CC2)cc1	0.21
COC(=O)C(Cc1ccc(O)cc1)NC(=O)CCC(=O)Nc1ccc(S(N)(=O)=O)cc1 (stereo unspecified)	-0.14
COc1ccc(NC(=O)[C@H](COCc2ccccc2)NC(=O)OC(C)(C)C)cc1	0.329
Cc1cc(Cl)ccc1OC(C)C(=O)Nc1ccc([N+](=O)[O-])cn1 (stereo unspecified)	2.07
Fc1ccc(NC(=S)N/N=C/c2ccc(F)c(F)c2)c(F)c1	13 (active)
COc1cccc(NC(=O)c2ocnc2C)c1	-0.0866
C=CCNC(=S)N/N=C(\C)c1ccc(OC)cc1	2.03
CCOC(=O)N1CCN(C(=O)c2nc3ccccc3s2)CC1	2.8
COc1ccc(OC)c(Nc2ncnc3c2cnn3-c2ccccc2)c1	-0.143
Cc1cc(-c2ccc(F)cc2)nc2cc(C(N)=O)nn12	0.242
COc1ccc2c(C)cc(=O)[nH]c2c1	-0.159
CC1CCC(=C(C#N)C(=O)Nc2cccc(Cl)c2)CC1 (stereo unspecified)	-0.314
CCOC(=O)c1c(NC(=S)Nc2ccccc2)sc2c1CCCCC2	3.94 (active)
Cc1ccc(S(=O)(=O)NC(CC(=O)N2CCc3ccccc32)c2ccco2)cc1 (stereo unspecified)	-0.465
CCNC(=O)NC(=O)COC(=O)CCCSc1nc2ccccc2[nH]1	3.23 (active)
COc1cccc(-c2nnc(NC(=O)C(C)C)o2)c1	0.295
Cc1ccc(S(=O)(=O)N2CCOCC2)cc1NC(=O)Cn1ccsc1=N	0.262
CN(C(=O)c1ccccn1)c1nnc(-c2ccccn2)s1	2.29
COc1cc2nc(-c3cccs3)oc(=O)c2cc1OC	-0.693
CC1CCCN(C(=O)CSc2nnc3n(C4CCCC4)c(=O)c4ccccc4n23)C1 (stereo unspecified)	-0.217
COC(=O)C1=CN(C(C)C)C=C(C(=O)OC)C1c1cc2c(cc1Br)OCO2	-0.0368

SMILES	z-score
CCn1c(-c2cc(-c3cc(OC)ccc3OC)nc3ccccc23)n[nH]c1=S	0.132
CCCOc1ccc(N2C(=O)CC(N(CCc3ccc(OC)cc3)C(=O)c3cccc(F)c3)C2=O)cc1 (stereo unspecified)	-0.214
CCN1C(=O)/C(=C2/Sc3ccc(OC)cc3N2C)SC1=Nc1ccc(C(C)=O)cc1	-0.0997
O=C(O)CCCn1nc(C(F)(F)F)c2c1CCCCC2	-0.241
CC(C)n1nc(C(=O)OCC(=O)c2c[nH]c3ccccc23)c2ccccc2c1=O	-2.75
c1ccc(N(c2ccccc2)c2nc(-n3ccnc3)nc(-n3ccnc3)n2)cc1	-0.953
Cc1cc(S(=O)(=O)N2CCN(c3ccc(F)cc3)CC2)c(C)s1	-0.128
Cc1ccc(NC(=O)COc2ccccc2)c(NC(=O)c2ccccc2C)c1	0.00484
O=C(Nc1ccc(Cl)cc1)NC1CCCCC1	0.269
CC1Cc2ccccc2N1C(=O)CSc1ccccc1 (stereo unspecified)	-0.501
COc1ccc(CCNC(=O)CCSc2nc(-c3ccco3)cc(C(F)(F)F)n2)cc1OC	-2.59
CC(=O)Nc1ccc2nc(C)n(Cc3ccc(Cl)cc3)c(=O)c2c1	-0.376
CC(=O)Oc1ccc2c(c1)cc(C)n2C	0.458
CC(=O)NC(Cc1ccccc1C)C(=O)NC1CCN(c2ncccc2[N+](=O)[O-])CC1 (stereo unspecified)	-0.207
CC(C)(C)CC(C)(C)NCC(O)COc1c(F)cc(Br)cc1F (stereo unspecified)	3.25 (active)
CCOC(=O)N1CCN(/C=C(\C#N)c2nc3ccccc3s2)CC1	1.73
Cc1cc(C(=O)CSc2nnc(-c3ccncc3)n2-c2ccccc2)c(C)n1C	4.58 (active)
O=C(NNc1ncc(C(F)(F)F)cc1Cl)c1c(Cl)cccc1Cl	0.951
CC(C)(C)c1ccc(OCc2ccc(C(=O)N/N=C3\CC4CC=CC34)cc2)cc1 (stereo unspecified)	-0.0236
Cn1cccc1/C=N/n1c(-c2ccc(Cl)cc2)n[nH]c1=S	1.03
CC1=C(C)CC(C(=O)Nc2cccc(Cl)c2)C(C(=O)O)C1 (stereo unspecified)	-0.289
C=CCn1c(NCCc2ccccc2)nc2c1c(=O)n(C)c(=O)n2C	0.0292
CC1(C)NC(=O)N(CC(O)CN2CCCCC2)C1=O (stereo unspecified)	0.323
COc1cccc(CNC(=O)CN(c2cc(C)cc(C)c2)S(=O)(=O)c2c(C)noc2C)c1	2.13

SMILES	z-score
CCN1CCCC1Cn1cnc2c([nH]c3cc(OC)ccc32)c1=O (stereo unspecified)	-0.271
COc1ccc(NC2=Nc3cccc4cccc2c34)cc1OC	4.9 (active)
COCCNC(=O)c1ccccc1-c1nc(-c2ccccc2OC)no1	0.0674
O=C(CN1CCCC1)Nc1ccc(Oc2ccc(NC(=O)CN3CCCC3)cc2)cc1	2.7
CNC(=O)C1=C(C)Nc2nc3ccccc3n2C1c1cccc(OC)c1 (stereo unspecified)	-0.775
Cc1ccccc1NS(=O)(=O)c1cc(S(C)(=O)=O)ccc1Cl	-0.0663
CN(c1cccc(NC(=O)c2ccccc2N(C)S(=O)(=O)c2ccccc2)c1)S(C)(=O)=O	-0.199
Cc1ccc(SCc2nc3ccccc3[nH]2)cc1	-0.0609
O=C(CNC(=S)NC(=O)c1ccccc1)c1ccccc1	0.079
CC1=CC(C)(C)N(C(=O)CN2C(=O)c3ccccc3C2=O)c2ccc(C)cc21	0.455
COc1cc(C2NC(=O)NC(O)(C(F)(F)F)C2C(=O)c2cccs2)ccc1O (stereo unspecified)	-0.852
COc1cccc(-c2nc(CS(=O)CC(=O)O)c(C)o2)c1 (stereo unspecified)	0.0172
CCOC(=O)C(=O)N=Nc1c(O)[nH]c2ccccc12	-0.0577
CN1CCN(CC(=O)N2c3ccccc3C(C)(c3ccccc3)CC2(C)C)CC1 (stereo unspecified)	3.59 (active)
Cc1ccc(N(CC(=O)Nc2ccccc2C(=O)N2CCOCC2)S(C)(=O)=O)cc1	0.00258
Cc1cc(Cl)ccc1NC(=S)NCC(C)C	-0.0377
CC(C)CC(=O)N1CCN(S(=O)(=O)c2ccc3ccccc3c2)CC1	-1.99
COc1cc(/C=C/C(=O)OCC(=O)Nc2ccc(C)c(S(=O)(=O)N3CCCCC3)c2)ccc1O	-0.427
CC(C)c1ccc(S(=O)(=O)c2n[nH]n3c2nc(=O)c2ccccc23)cc1	2.66
COc1ccc(NC(=O)Nc2ccc(C)cc2OC(F)F)cc1OC	-0.0436
Cc1cc(C)c(OCCCCCNCCO)c(C)c1	1.43
CCN(CC)S(=O)(=O)c1ccc(N2CCOCC2)c(NC(=O)Cc2ccccc2)c1	-0.339
O=c1cc(N2CCc3ccccc32)[nH]c(=O)n1-c1ccc(Br)cc1	-0.058
Cc1snc2sc(C(=O)c3ccc(Br)cc3)c(N)c12	-0.378

SMILES	z-score
CCOC(=O)Cc1csc(NC(=O)c2ccc(NC(C)=O)cc2)n1	0.627
C=CCn1c(=S)[nH]c2ccccc2c1=O	13.6 (active)
Cc1cccc2sc(NC(=O)CN3C(=O)c4ccccc4C3=O)nc12	-0.16
COc1cc(SC)ccc1C(=O)N(C)Cc1ccccc1	0.253
COc1ccc(NC(=O)Nc2ncn(Cc3cccc(C(F)(F)F)c3)n2)cc1OC	0.0572
CCCc1nc(SCC(=O)N2CCN(c3ccccc3)CC2)c2c(=O)n(C)c(=O)n(C)c2n1	2.39
Cc1cc(C)nc(N=Nc2c(O)n(Cc3ccc(Cl)cc3)c3ccccc23)n1	0.0163
Cc1ccc(OCCCN(C)C)c(Br)c1	1.17
CC(=O)c1cnn(-c2nc3c(C)cccc3s2)c1C	-0.111
COc1ccc(-c2nnn(CCc3nn[nH]n3)n2)cc1	-0.103
CCOC(=O)c1ccccc1NC(=O)Nc1ccc(OC)c(OC)c1	0.154
COCCCNC(=O)Cn1ncc2ccsc2c1=O	-0.327
C=COCCNC(=O)Nc1ccc(Cl)cc1Cl	0.104
O=C1OCCC1Sc1nc2cc(Cl)ccc2n1Cc1ccccc1 (stereo unspecified)	6.69 (active)
COc1ccc(OCC(=O)NNC(=O)C(=O)Nc2ccc(C)cc2)cc1	2.73
CCCCNC(=S)Nc1cccc2cnccc12	-0.208
COc1c(Cl)cc(Cl)cc1C(=O)Nc1ccc(NC(=O)c2cccs2)cc1	0.021
O=C(CCN1C(=O)COc2ccccc21)NCCN1CCc2ccccc2C1	-0.306
CCCCCN(C(=O)CN(C)Cc1ccc(OC)cc1OC)c1c(N)n(CCCC)c(=O)[nH]c1=O	0.0701
C/C(=N\NC(=S)Nc1cccc(C)c1)c1ccccc1	5.36 (active)
